Results reported in publication PMC7862700, “An all-to-all approach to the identification of sequence-specific readers for epigenetic DNA modifications on cytosine”.

Assays:
Experiment in all cases: DAPPL (digital affinity profiling via proximity ligation, sequencing); 10 mM Tris-HCl pH 7.5, 50 mM NaCl, 1 mM DTT, 4% glycerol, room temperature, 30 min; GST-TFs on glutathione beads, 16-mer random dsDNA library, 0.1% formaldehyde crosslink after washing; high values mean tight binding
FEV = molecular target: T1, FEV (Homo sapiens, UniProt Q99581 1-238); conditions: protein: recombinant; tags: N-terminal GST; dsDNA, one strand shown
T1 sequence: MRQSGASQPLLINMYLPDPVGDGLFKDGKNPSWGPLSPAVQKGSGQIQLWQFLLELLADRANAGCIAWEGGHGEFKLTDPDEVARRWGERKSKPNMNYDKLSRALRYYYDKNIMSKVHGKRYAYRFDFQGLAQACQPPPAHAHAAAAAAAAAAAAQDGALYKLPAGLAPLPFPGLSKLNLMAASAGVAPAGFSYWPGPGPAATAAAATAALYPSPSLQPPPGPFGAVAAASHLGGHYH
Summary of the method: (§1)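 Beads coated with glutathione captured GST-fused human transcription factors that had been expressed in yeast, and the factors were then given DNA barcodes and pooled with a tag-only sample. The pools were incubated with 200 nmole of a random double-stranded 16-mer DNA library in Tris/NaCl/DTT/glycerol buffer for 30 min at room temperature, washed, crosslinked with 0.1% formaldehyde and proximity-ligated with BsaI/T4 ligase at 37 °C for 1 h. PCR amplification and Illumina NextSeq500 sequencing came last. Binding signal is each hexamer's read frequency for a factor divided by its frequency for the tag-only sample.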

ETV5 = ETV5 (Homo sapiens, UniProt P41161 1-510); conditions: protein: recombinant; tags: N-terminal GST; dsDNA, one strand shown
Summary of the method: as §1

HSF1 = HSF1 (Homo sapiens, UniProt Q00613 1-529); conditions: protein: recombinant; tags: N-terminal GST; chain copies: 3; dsDNA, one strand shown
Summary of the method: as §1

SPIC = molecular target: T2, SPIC (Homo sapiens, UniProt Q8N5J4 1-248); conditions: protein: recombinant; tags: N-terminal GST; dsDNA, one strand shown
T2 sequence: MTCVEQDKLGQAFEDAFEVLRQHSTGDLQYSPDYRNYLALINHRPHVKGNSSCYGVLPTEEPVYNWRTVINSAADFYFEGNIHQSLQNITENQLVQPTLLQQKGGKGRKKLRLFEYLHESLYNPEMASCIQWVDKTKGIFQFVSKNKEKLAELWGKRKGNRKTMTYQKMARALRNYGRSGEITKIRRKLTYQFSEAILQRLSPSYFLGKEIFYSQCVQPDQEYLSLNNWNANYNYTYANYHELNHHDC
Summary of the method: as §1

ELF4 = ELF4 (Homo sapiens, UniProt Q99607 1-663); conditions: protein: recombinant; tags: N-terminal GST; dsDNA, one strand shown
Summary of the method: as §1

ELK4 = molecular target: T3, ELK4 (Homo sapiens, UniProt P28324-2 1-405); conditions: protein: recombinant; tags: N-terminal GST; dsDNA, one strand shown
T3 sequence: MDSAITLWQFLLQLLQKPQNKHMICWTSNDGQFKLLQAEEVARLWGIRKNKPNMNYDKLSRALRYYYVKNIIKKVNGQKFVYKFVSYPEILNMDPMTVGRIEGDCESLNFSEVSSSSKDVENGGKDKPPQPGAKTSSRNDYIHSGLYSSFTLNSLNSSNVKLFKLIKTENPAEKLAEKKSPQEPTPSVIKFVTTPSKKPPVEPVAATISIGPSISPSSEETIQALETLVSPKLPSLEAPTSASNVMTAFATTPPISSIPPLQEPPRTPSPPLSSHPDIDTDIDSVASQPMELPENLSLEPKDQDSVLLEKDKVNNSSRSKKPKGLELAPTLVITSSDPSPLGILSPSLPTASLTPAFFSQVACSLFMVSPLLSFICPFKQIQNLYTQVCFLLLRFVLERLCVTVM
Summary of the method: as §1

ETV2 = molecular target: T4, ETV2 (Homo sapiens, UniProt O00321 1-342); conditions: protein: recombinant; tags: N-terminal GST; dsDNA, one strand shown
T4 sequence: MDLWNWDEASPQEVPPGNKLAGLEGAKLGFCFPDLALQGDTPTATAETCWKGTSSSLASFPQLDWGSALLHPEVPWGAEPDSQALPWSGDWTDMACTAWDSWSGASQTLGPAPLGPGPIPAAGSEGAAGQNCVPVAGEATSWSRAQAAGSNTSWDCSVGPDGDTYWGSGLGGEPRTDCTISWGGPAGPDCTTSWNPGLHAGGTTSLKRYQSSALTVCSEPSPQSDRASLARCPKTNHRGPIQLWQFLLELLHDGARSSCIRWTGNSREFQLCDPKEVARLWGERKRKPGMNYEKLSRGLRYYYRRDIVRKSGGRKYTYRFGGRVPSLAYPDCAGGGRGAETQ
Summary of the method: as §1

ELF3 = molecular target: T5, ELF3 (Homo sapiens, UniProt P78545 1-371); conditions: protein: recombinant; tags: N-terminal GST; dsDNA, one strand shown
T5 sequence: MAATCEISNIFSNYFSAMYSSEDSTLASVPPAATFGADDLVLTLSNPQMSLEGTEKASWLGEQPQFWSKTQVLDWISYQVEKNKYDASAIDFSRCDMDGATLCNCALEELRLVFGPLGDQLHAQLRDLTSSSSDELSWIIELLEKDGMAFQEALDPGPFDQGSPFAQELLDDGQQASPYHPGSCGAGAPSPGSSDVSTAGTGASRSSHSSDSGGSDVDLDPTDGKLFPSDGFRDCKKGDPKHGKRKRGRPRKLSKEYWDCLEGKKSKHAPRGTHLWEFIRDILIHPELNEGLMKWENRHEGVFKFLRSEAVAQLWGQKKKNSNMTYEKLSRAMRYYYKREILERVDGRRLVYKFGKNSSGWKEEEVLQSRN
Summary of the method: as §1

CRX = CRX (Homo sapiens, UniProt O43186 1-299); conditions: protein: recombinant; tags: N-terminal GST; dsDNA, one strand shown
Summary of the method: as §1

Sequence of ELF4 (Q99607 whole entry): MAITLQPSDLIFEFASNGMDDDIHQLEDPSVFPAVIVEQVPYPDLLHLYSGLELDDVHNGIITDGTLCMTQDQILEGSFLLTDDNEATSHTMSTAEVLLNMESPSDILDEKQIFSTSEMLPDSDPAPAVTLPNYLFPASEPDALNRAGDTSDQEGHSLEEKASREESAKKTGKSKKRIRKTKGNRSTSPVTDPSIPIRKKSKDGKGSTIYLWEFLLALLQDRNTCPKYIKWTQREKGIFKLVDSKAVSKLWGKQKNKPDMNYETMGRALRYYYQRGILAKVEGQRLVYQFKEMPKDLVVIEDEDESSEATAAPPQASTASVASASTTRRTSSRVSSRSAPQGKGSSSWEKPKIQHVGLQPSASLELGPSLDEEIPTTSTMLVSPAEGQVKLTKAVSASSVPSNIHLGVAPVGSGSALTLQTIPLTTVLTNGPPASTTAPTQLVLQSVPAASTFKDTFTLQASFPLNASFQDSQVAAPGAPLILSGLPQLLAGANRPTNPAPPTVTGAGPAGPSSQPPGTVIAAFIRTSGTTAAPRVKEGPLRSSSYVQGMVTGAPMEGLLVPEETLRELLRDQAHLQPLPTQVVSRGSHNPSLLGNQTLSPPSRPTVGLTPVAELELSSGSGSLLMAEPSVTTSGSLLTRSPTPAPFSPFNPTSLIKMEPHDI
Sequence of CRX (O43186 whole entry): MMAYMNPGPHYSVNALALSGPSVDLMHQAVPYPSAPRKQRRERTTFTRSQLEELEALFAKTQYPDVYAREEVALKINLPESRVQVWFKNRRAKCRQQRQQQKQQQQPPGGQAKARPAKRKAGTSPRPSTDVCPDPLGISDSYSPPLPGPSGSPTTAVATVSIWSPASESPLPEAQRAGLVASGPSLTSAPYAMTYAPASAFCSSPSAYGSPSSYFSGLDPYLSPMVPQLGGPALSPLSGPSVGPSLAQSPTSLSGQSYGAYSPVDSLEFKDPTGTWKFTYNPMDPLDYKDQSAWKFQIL
Sequence of ETV5 (P41161 whole entry): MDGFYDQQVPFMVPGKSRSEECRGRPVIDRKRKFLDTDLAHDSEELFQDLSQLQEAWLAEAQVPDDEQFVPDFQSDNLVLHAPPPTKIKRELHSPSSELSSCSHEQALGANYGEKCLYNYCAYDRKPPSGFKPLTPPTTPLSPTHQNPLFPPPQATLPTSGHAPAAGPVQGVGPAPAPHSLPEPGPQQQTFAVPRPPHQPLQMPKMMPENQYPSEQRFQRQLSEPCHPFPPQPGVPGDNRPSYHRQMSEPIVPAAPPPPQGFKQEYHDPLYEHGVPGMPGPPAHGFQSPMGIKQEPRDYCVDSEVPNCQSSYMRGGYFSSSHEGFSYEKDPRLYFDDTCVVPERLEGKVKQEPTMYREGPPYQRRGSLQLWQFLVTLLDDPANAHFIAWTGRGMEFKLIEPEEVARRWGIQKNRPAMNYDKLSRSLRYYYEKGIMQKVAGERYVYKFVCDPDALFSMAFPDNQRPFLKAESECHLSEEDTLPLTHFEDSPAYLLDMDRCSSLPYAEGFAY
Sequence of HSF1 (Q00613 whole entry): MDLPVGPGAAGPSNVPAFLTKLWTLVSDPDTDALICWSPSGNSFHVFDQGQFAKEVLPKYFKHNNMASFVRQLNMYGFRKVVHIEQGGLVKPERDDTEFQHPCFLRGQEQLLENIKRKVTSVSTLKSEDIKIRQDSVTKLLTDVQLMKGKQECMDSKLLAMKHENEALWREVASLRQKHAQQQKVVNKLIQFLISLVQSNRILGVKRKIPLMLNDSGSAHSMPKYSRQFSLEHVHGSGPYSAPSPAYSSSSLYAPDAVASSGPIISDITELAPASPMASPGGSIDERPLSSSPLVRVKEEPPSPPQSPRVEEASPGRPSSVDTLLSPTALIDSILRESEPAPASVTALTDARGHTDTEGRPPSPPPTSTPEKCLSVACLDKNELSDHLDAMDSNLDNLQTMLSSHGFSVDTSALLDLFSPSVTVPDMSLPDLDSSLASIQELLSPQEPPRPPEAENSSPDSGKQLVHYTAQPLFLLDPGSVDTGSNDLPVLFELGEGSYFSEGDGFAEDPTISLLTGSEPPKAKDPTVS

**Q.** Which binding signal (FEV) does the source give for AATACA here?
**A.** Its binding signal is 1.38 fold enrichment (6-mer frequency, TF over GST control).

**Q.** And the binding signal (ETV5)?
**A.** Its binding signal is 1.33 fold enrichment (6-mer frequency, TF over GST control).

**Q.** What about the binding signal (HSF1) of the same sequence?
**A.** The binding signal was 1.25 fold enrichment (6-mer frequency, TF over GST control).

**Q.** What about the binding signal (SPIC) of the same sequence?
**A.** The binding signal was 1.21 fold enrichment (6-mer frequency, TF over GST control).

**Q.** And the binding signal (ELF4)?
**A.** Its binding signal is 1.3 fold enrichment (6-mer frequency, TF over GST control).

**Q.** What about the binding signal (ELK4) of the same sequence?
**A.** Its binding signal is 1.29 fold enrichment (6-mer frequency, TF over GST control).

**Q.** And the binding signal (ETV2)?
**A.** The binding signal was 1.45 fold enrichment (6-mer frequency, TF over GST control).

**Q.** What about the binding signal (ELF3) of the same sequence?
**A.** Its binding signal is 1.18 fold enrichment (6-mer frequency, TF over GST control).

**Q.** What about the binding signal (CRX) of the same sequence?
**A.** Its binding signal is 1.33 fold enrichment (6-mer frequency, TF over GST control).
